# From PMC7862700, “An all-to-all approach to the identification of sequence-specific readers for epigenetic DNA modifications on cytosine”
# Tests used:
# Assay in all cases: DAPPL (digital affinity profiling via proximity ligation, sequencing); 10 mM Tris-HCl pH 7.5, 50 mM NaCl, 1 mM DTT, 4% glycerol, room temperature, 30 min; GST-TFs on glutathione beads, 16-mer random dsDNA library, 0.1% formaldehyde crosslink after washing; high values mean tight binding
# Settings in all cases: protein: recombinant; tags: N-terminal GST; dsDNA, one strand shown
# ETV2 = biological target: T1, ETV2 (Homo sapiens, UniProt O00321 1-342)
# T1 sequence: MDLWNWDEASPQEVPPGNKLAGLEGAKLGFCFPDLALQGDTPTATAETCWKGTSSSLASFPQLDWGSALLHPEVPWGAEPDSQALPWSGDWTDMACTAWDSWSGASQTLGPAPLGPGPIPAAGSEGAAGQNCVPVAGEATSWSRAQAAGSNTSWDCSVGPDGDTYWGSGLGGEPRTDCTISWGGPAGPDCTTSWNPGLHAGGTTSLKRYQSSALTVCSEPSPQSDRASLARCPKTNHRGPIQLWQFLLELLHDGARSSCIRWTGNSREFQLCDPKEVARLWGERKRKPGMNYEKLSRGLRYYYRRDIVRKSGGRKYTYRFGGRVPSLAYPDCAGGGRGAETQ
# Procedure, shortened: (§1)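 Sequencing on an Illumina NextSeq500 followed washing, crosslinking with 0.1% formaldehyde, proximity ligation (BsaI/T4 ligase, 1 h, 37 °C) and PCR amplification of pools that had been incubated for 30 min at room temperature with 200 nmole of a random double-stranded 16-mer DNA library in Tris/NaCl/DTT/glycerol buffer. Each pool held DNA-barcoded human transcription factors, expressed in yeast as GST fusions and captured on glutathione beads, plus a tag-only sample. Binding signal is a hexamer's read frequency for a factor divided by its frequency in the tag-only sample.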
# ELF3 = biological target: T2, ELF3 (Homo sapiens, UniProt P78545 1-371)
# T2 sequence: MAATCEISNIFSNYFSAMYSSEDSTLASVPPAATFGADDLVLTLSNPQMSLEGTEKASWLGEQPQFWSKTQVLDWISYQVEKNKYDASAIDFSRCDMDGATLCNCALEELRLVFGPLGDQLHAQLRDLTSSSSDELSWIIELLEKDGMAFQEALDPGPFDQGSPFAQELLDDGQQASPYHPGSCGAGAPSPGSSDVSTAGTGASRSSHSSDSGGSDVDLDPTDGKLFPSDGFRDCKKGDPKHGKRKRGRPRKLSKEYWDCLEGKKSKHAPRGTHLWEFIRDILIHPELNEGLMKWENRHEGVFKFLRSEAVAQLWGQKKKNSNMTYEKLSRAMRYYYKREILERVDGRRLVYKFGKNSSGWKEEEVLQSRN
# Procedure, shortened: as §1
# ETV1 = ETV1 (Homo sapiens, UniProt P50549 1-477)
# Sequence of ETV1 (P50549 whole entry): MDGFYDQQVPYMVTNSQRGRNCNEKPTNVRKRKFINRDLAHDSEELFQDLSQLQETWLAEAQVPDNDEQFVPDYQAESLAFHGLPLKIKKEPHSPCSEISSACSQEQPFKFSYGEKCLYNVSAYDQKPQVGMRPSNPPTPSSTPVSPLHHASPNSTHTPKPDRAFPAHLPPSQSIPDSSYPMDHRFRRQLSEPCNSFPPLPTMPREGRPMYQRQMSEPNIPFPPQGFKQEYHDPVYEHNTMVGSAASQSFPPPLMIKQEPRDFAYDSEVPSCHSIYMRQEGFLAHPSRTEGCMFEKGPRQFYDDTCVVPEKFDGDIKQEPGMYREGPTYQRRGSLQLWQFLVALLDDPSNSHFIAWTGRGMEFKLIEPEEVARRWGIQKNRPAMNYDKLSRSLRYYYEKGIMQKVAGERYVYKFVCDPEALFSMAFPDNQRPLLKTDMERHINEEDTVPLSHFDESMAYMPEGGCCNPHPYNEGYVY
# Procedure, shortened: as §1
# ERF = biological target: T3, ERF (Homo sapiens, UniProt P50548 1-548)
# T3 sequence: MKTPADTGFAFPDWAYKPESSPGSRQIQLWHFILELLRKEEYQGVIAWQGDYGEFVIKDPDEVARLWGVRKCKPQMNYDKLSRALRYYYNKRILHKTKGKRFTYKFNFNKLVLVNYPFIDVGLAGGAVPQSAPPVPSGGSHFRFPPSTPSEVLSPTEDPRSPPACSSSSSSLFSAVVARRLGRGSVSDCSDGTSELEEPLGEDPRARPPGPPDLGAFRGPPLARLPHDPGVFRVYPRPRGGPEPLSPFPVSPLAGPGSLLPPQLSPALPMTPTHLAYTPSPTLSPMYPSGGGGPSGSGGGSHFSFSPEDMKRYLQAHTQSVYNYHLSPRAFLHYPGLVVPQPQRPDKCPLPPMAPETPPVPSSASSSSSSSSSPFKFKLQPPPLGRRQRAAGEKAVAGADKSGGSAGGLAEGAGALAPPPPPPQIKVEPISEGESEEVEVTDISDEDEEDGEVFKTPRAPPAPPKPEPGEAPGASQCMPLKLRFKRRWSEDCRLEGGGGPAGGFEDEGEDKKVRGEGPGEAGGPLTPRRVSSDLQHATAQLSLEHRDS
# Procedure, shortened: as §1
# ETV3L = biological target: T4, ETV3L (Homo sapiens, UniProt Q6ZN32 1-361)
# T4 sequence: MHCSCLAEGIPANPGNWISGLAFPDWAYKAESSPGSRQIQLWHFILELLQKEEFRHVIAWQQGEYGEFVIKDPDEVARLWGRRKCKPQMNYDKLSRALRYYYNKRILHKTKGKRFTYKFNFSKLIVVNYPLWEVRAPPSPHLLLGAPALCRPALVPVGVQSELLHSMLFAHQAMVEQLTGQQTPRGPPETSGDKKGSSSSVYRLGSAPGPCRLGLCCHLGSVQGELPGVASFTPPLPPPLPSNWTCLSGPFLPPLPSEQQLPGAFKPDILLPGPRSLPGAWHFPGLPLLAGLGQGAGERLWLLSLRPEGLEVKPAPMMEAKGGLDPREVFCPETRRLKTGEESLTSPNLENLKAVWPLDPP
# Procedure, shortened: as §1
# ETS2 = biological target: T5, ETS2 (Homo sapiens, UniProt P15036 1-469)
# T5 sequence: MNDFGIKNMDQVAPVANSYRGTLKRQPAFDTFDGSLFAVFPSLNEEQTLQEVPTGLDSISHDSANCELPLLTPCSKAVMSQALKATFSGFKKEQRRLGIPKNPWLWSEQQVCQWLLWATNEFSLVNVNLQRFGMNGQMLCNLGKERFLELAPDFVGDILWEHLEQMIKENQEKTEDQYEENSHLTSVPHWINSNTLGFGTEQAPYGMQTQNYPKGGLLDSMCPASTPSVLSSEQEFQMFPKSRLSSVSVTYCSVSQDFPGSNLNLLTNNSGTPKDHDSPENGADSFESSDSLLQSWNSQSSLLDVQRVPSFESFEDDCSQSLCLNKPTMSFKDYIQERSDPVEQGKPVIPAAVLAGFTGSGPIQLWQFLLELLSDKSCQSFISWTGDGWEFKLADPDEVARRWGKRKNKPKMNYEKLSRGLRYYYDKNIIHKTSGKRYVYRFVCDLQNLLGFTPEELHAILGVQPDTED
# Procedure, shortened: as §1
# SPDEF = biological target: T6, SPDEF (Homo sapiens, UniProt O95238 1-335)
# T6 sequence: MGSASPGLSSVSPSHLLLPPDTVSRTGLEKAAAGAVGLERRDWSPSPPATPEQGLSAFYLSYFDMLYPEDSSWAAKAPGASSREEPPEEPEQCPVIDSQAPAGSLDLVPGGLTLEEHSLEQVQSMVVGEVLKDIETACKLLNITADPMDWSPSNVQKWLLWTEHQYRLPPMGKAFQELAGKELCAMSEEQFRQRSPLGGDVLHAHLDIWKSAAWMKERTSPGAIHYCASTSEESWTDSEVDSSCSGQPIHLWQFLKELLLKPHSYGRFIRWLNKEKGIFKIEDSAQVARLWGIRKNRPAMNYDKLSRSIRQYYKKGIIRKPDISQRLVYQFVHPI
# Procedure, shortened: as §1
# ETV7 = biological target: T7, ETV7 (Homo sapiens, UniProt Q9Y603 1-341)
# T7 sequence: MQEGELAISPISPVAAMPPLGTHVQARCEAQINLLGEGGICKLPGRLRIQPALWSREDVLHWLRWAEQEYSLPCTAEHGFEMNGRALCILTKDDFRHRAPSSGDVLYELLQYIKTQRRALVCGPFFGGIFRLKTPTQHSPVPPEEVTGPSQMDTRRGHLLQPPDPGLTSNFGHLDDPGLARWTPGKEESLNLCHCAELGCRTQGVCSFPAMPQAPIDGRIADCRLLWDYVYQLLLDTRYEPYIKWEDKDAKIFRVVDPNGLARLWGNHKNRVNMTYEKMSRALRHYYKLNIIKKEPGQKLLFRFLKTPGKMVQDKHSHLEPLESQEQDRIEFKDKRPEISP
# Procedure, shortened: as §1
# ETV3 = biological target: T8, ETV3 (Homo sapiens, UniProt P41162-2 1-143)
# T8 sequence: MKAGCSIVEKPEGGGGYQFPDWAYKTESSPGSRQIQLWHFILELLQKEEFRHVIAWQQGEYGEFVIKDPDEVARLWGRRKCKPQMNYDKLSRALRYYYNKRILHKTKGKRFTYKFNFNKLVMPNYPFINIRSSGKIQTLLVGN
# Procedure, shortened: as §1
# ETV6 = ETV6 (Homo sapiens, UniProt P41212 1-452)
# Sequence of ETV6 (P41212 whole entry): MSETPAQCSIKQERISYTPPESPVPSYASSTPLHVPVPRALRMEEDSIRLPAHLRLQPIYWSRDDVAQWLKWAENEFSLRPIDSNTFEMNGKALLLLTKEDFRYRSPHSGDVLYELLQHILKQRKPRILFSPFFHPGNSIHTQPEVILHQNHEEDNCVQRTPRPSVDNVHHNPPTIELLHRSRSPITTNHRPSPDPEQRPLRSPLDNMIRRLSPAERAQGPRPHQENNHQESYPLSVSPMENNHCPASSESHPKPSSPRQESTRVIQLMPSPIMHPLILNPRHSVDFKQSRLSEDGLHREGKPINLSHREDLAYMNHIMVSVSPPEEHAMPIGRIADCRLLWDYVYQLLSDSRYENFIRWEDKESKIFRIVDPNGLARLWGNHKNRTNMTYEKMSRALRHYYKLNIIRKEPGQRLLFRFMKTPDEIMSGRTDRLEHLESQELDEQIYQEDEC
# Procedure, shortened: as §1
sequence,measurement,setting,value
ACCATT,binding signal,ETV2,"1.26 fold enrichment (6-mer frequency, TF over GST control)"
same,binding signal,ELF3,"1.17 fold enrichment (6-mer frequency, TF over GST control)"
same,binding signal,ETV1,"1.14 fold enrichment (6-mer frequency, TF over GST control)"
same,binding signal,ERF,"1.03 fold enrichment (6-mer frequency, TF over GST control)"
same,binding signal,ETV3L,"1.16 fold enrichment (6-mer frequency, TF over GST control)"
same,binding signal,ETS2,"1.15 fold enrichment (6-mer frequency, TF over GST control)"
same,binding signal,SPDEF,"1 fold enrichment (6-mer frequency, TF over GST control)"
same,binding signal,ETV7,"1.11 fold enrichment (6-mer frequency, TF over GST control)"
same,binding signal,ETV3,"1.1 fold enrichment (6-mer frequency, TF over GST control)"
same,binding signal,ETV6,"1.14 fold enrichment (6-mer frequency, TF over GST control)"
